Assay results taken from PubChem BioAssay.
For some assays here: Results with a measured potency or affinity are listed apart. Activity calls are given as the source filed them. Unless noted, the rule behind the calls is not given here.

How the values were obtained:
[1] = antimalarial activity against Dd2 strain (AID 2302;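 active = growth inhibition above 50% at the single 2 µM test dose, taken to imply half-maximal potency below 2 µM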;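 note: 0% = DMSO untreated growth and 100% = chloroquine plus artemisinin killed control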); settings: P. falciparum Dd2 in RBCs, LDH growth readout, 72 h; at 2 µM; hits give high values
[2] = HepG2 cytotoxicity, primary screen, cytotoxicity control for P. falciparum antimalarial project, cell-based, ATP luminescence (AID 2303;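 active = inhibition above 50%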;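 note: 0% = DMSO wells and 100% = digitonin-killed cells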); settings: HepG2 viability, 24-48 h, at 10 µM, hits give high values
[3] = biological target: L-lactate dehydrogenase (Plasmodium falciparum (isolate CDC / Honduras)) (UniProt Q27743); experiment: PfLDH activity inhibition – cell lysate, 3D7 strain, counter-screen for P. falciparum growth inhibition project (AID 2304);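 note: 0% = vehicle and 100% = reference inhibitor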; settings: P. falciparum 3D7 crude extract, LDH APAD/NBT absorbance; at 2 µM; hits give high values
Chain of L-lactate dehydrogenase (Plasmodium falciparum (isolate CDC / Honduras)) (Q27743 whole entry, looked up): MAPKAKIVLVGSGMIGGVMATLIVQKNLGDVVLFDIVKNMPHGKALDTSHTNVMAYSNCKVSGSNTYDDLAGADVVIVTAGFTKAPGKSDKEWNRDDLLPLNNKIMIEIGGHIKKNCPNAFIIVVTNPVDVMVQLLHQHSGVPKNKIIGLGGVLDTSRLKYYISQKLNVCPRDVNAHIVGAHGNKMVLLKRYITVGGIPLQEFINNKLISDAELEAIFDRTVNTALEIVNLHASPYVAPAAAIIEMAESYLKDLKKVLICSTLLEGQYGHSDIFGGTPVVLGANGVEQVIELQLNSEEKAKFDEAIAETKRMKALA

[4] = inhibition of 3D7 malaria parasite growth – strain 3D7 (AID 2306);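 note: 0% = DMSO wells and 100% = chloroquine plus artemisinin control wells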; settings: P. falciparum 3D7 erythrocytic growth, LDH absorbance, 72 h; at 2 µM; hits give high values
[5] = biological target: Calcium-dependent protein kinase 1 (Plasmodium falciparum (isolate 3D7)) (UniProt P62344); experiment: PfCDPK1 kinase inhibitors, biochemical, TCAMS library (AID 1159585; cut-off not given, nearly all actives have IC50 up to about 0.98 µM;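 note: inhibitors leave more ATP so luminescence rises with inhibition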); settings: recombinant PfCDPK1, Kinase-Glo ATP depletion luminescence
Chain of Calcium-dependent protein kinase 1 (Plasmodium falciparum (isolate 3D7)) (P62344 whole entry, looked up): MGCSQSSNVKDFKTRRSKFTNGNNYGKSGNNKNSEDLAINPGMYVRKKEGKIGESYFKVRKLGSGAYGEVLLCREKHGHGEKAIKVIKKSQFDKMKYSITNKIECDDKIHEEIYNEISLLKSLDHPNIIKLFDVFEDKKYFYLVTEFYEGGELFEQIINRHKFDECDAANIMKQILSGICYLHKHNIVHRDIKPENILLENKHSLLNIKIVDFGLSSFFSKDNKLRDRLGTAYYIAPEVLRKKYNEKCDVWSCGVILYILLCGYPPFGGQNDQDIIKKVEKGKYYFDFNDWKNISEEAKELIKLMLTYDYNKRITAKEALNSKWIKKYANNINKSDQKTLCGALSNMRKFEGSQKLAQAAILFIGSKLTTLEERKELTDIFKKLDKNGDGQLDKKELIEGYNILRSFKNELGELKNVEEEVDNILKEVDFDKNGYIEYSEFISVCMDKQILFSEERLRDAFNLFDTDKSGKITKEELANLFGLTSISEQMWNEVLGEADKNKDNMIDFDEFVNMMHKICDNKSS

[6] = biological target: Plasmodium falciparum protein kinase 6 (PK6, PF3D7_1337100) (UniProt Q8IDW1); experiment: PfPK6 kinase inhibitors, biochemical, TCAMS library (AID 1159586); settings: recombinant PfPK6, Kinase-Glo ATP depletion luminescence
Chain of Plasmodium falciparum protein kinase 6 (PK6, PF3D7_1337100) (Q8IDW1 1-305): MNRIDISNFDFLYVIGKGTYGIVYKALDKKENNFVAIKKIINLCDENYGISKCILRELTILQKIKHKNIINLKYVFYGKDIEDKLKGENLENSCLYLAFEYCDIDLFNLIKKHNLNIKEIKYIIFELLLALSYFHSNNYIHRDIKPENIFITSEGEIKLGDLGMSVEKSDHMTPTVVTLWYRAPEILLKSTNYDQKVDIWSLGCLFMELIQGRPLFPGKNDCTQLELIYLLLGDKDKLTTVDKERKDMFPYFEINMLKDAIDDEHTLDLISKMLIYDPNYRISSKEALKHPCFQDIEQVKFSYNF

[7] = biological target: Protein kinase 7 (PK7), Plasmodium falciparum 3D7 (PF3D7_0213400) (UniProt Q7YTF7); experiment: inhibition of Plasmodium PK7 catalytic activity – biochemical, TCAMS antimalarial set, Kinase-Glo luminescence (AID 1159587); settings: recombinant PfPK7, Kinase-Glo ATP depletion luminescence
Chain of Protein kinase 7 (PK7), Plasmodium falciparum 3D7 (PF3D7_0213400) (Q7YTF7 1-343): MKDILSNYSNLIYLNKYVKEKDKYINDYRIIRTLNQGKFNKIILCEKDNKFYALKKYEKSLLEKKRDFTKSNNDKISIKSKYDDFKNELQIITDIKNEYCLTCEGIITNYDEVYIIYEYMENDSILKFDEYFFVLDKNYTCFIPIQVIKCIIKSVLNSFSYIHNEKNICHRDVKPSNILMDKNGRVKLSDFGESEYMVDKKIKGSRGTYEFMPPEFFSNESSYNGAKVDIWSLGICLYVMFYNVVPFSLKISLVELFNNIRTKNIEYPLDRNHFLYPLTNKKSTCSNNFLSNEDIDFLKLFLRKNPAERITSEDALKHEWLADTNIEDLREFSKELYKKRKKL

[8] = biological target: Calcium-dependent protein kinase 4 (Plasmodium falciparum (isolate 3D7)) (UniProt Q8IBS5); experiment: PfCDPK4 kinase inhibitors, biochemical, TCAMS library (AID 1159588; cut-off not given, nearly all actives have IC50 up to about 0.91 µM); settings: recombinant PfCDPK4, Kinase-Glo ATP depletion luminescence
Chain of Calcium-dependent protein kinase 4 (Plasmodium falciparum (isolate 3D7)) (Q8IBS5 whole entry, looked up): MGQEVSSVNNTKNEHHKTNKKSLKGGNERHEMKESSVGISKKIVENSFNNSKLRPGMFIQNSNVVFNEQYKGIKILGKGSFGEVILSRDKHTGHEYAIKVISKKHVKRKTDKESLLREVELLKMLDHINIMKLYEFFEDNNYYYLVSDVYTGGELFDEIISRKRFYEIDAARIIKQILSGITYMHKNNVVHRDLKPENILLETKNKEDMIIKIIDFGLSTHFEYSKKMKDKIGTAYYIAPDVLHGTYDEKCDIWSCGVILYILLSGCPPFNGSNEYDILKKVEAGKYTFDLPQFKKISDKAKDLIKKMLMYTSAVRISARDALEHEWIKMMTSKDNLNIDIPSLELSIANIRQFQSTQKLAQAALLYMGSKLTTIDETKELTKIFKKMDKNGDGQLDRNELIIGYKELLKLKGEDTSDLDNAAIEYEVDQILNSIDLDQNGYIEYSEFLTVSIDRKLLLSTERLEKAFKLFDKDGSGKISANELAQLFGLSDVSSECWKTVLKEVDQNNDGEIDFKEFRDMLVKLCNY

CCCN(CCC)S(=O)(=O)c1ccc(C(=O)N2CCC(C(=O)OCC)CC2)cc1
inactive: growth inhibition [1] 41% | inhibition [2] 26% | inhibition [3] 1% | outcome [5] | outcome [6] | outcome [7] | outcome [8]
active: growth inhibition [4] 98%

Cc1cc(N[C@@H](CC(C)C)C(=O)NCc2cccs2)nc(NCCc2ccc(F)cc2)n1
inactive: inhibition [2] 20% | inhibition [3] -2% | outcome [5] | outcome [6] | outcome [7] | outcome [8]
active: growth inhibition [1] 59% | growth inhibition [4] 100%

Cc1cc(CNC(c2ccccc2)C2CCC2)cc(C)c1O (stereo unspecified)
inactive: growth inhibition [1] 48% | inhibition [3] -2% | outcome [5] | outcome [6] | outcome [7] | outcome [8]
active: inhibition [2] 78% | growth inhibition [4] 94%

N#Cc1cc([N+](=O)[O-])ccc1-n1nc(C(N)=O)n(Cc2cccc(F)c2)c1=S
active: growth inhibition [1] 100% | growth inhibition [4] 100%
inactive: inhibition [2] 6% | inhibition [3] -4% | outcome [5] | outcome [6] | outcome [7] | outcome [8]

CCCCc1cc(NCc2ccncc2)nc(Nc2cccc(OC)c2)n1
active: growth inhibition [1] 56% | growth inhibition [4] 101%
inactive: inhibition [2] 41% | inhibition [3] -5% | outcome [5] | outcome [6] | outcome [7] | outcome [8]

CC(CN(C)C)C(=O)Nc1ccc(-c2ccc(-c3nc4ccc(F)cc4[nH]3)cc2)cc1 (stereo unspecified)
active: growth inhibition [1] 95% | growth inhibition [4] 101%
inactive: inhibition [2] 14% | inhibition [3] -2% | outcome [5] | outcome [6] | outcome [7] | outcome [8]

Cc1cc(NC(=O)c2sc3ccccc3c2O)no1
inactive: growth inhibition [1] 25% | inhibition [2] 6% | inhibition [3] 1% | outcome [5] | outcome [6] | outcome [7] | outcome [8]
active: growth inhibition [4] 96%

CNc1cc(-c2ccc3ccnc(N)c3c2)nc(N)n1
active: growth inhibition [1] 81% | growth inhibition [4] 100%
inactive: inhibition [2] 23% | inhibition [3] -2% | outcome [5] | outcome [6] | outcome [7] | outcome [8]

O=C(Nc1ccc(Cl)cc1)c1cccc(S(=O)(=O)NC2CCN(CC3CCCCC3)CC2)c1
active: inhibition [2] 67% | growth inhibition [4] 92%
inactive: growth inhibition [1] 11% | inhibition [3] 0% | outcome [5] | outcome [6] | outcome [7] | outcome [8]

COc1ccc2ncc(F)c([C@H](O)CN3CCC(NCc4ccc5c(c4)NC(=O)CO5)CC3)c2c1
inactive: inhibition [2] 16% | inhibition [3] -1% | outcome [5] | outcome [6] | outcome [7] | outcome [8]
active: growth inhibition [1] 101% | growth inhibition [4] 102%

CCCC(=O)Nc1ccc(OCCCN(Cc2ccccc2OC(F)(F)F)c2ccc(C#N)c(C(F)(F)F)c2)cc1
inactive: inhibition [2] 0% | inhibition [3] -2% | outcome [5] | outcome [6] | outcome [7] | outcome [8]
active: growth inhibition [1] 95% | growth inhibition [4] 94%

FC(F)(F)COc1c(CNCCCCCCNCc2ccc3ccccc3c2OCC(F)(F)F)ccc2ccccc12
active: growth inhibition [1] 79% | inhibition [2] 100% | growth inhibition [4] 101%
inactive: inhibition [3] 6% | outcome [5] | outcome [6] | outcome [7] | outcome [8]

COc1ccccc1C1CC(c2ccc(C)cc2)=NN1C(=O)c1ccccc1 (stereo unspecified)
active: growth inhibition [4] 98%
inactive: growth inhibition [1] 45% | inhibition [2] 37% | inhibition [3] -5% | outcome [5] | outcome [6] | outcome [7] | outcome [8]

CC(C)(C)c1ccc(CNC(=O)/C=C/c2ccc(CNC3CCNCC3)cc2)cc1
inactive: growth inhibition [1] 21% | inhibition [2] 6% | inhibition [3] 1% | outcome [5] | outcome [6] | outcome [7] | outcome [8]
active: growth inhibition [4] 96%

c1cnc2ccc(NCc3ccc(-c4ccc(CNC5CCCC5)cc4)cc3)cc2c1
inactive: growth inhibition [1] 21% | inhibition [2] 27% | inhibition [3] -2% | outcome [5] | outcome [6] | outcome [7] | outcome [8]
active: growth inhibition [4] 97%

COc1cccc(C=NNc2cc(C)nc3ccccc23)c1
active: growth inhibition [4] 101%
inactive: growth inhibition [1] 46% | inhibition [2] 16% | inhibition [3] -8% | outcome [5] | outcome [6] | outcome [7] | outcome [8]

COc1ccc2nccc(N3CCC(CCNCc4ccc5c(n4)NC(=O)CS5)CC3)c2c1
inactive: inhibition [3] -1% | outcome [5] | outcome [6] | outcome [7] | outcome [8]
active: growth inhibition [1] 86% | inhibition [2] 55% | growth inhibition [4] 101%

COc1ccc(NC(=O)[C@H](Cc2ccccc2)Nc2cc(C)nc(NCCc3ccccc3)n2)cc1
inactive: inhibition [2] 6% | inhibition [3] -1% | outcome [5] | outcome [6] | outcome [7] | outcome [8]
active: growth inhibition [1] 83% | growth inhibition [4] 98%

COc1cccc(-c2ccc(C(=O)NCC3CCCN(Cc4cccc(C(F)(F)F)c4)C3)s2)c1 (stereo unspecified)
active: growth inhibition [4] 85%
inactive: growth inhibition [1] 18% | inhibition [2] 10% | inhibition [3] 0% | outcome [5] | outcome [6] | outcome [7] | outcome [8]

COc1ccc2nccc([C@@H](O)CN3CCC(NC(=O)Cn4nc(-c5ccc(C(F)(F)F)cc5)ccc4=O)CC3)c2c1
active: growth inhibition [1] 90% | growth inhibition [4] 100%
inactive: inhibition [2] 12% | inhibition [3] -3% | outcome [5] | outcome [6] | outcome [7] | outcome [8]

COc1cc(C)nc2ccc(NC(=O)c3cc(C(F)(F)F)cc(C(F)(F)F)c3)cc12
active: growth inhibition [1] 99% | growth inhibition [4] 101%
inactive: inhibition [2] 16% | inhibition [3] 0% | outcome [5] | outcome [6] | outcome [7] | outcome [8]

Cc1cc(N2CCCC2)nc(/N=C(\N)Nc2cccc(C(F)(F)F)c2)n1
active: growth inhibition [1] 100% | growth inhibition [4] 101%
inactive: inhibition [2] 33% | inhibition [3] 1% | outcome [5] | outcome [6] | outcome [7] | outcome [8]

Cc1cc2c(cc1C(F)(F)F)N(C(=O)Nc1cnc(OCCN(C)C)c(C(F)(F)F)c1)CC2
inactive: growth inhibition [1] 25% | inhibition [2] 28% | inhibition [3] -2% | outcome [5] | outcome [6] | outcome [7] | outcome [8]
active: growth inhibition [4] 88%

CCN(CCC1(c2ccc(Cl)c(Cl)c2)CN(C(=O)c2cc(OC)c(OC)c(OC)c2)CCO1)[C@@H]1C[C@@H]2c3ccccc3C[C@@H]21 (stereo partly specified)
inactive: inhibition [2] 26% | inhibition [3] -4% | outcome [5] | outcome [6] | outcome [7] | outcome [8]
active: growth inhibition [1] 65% | growth inhibition [4] 80%

CS(=O)(=O)c1ccc(OCCCN(Cc2ccccc2C(F)(F)F)c2ccc(C#N)c(C(F)(F)F)c2)cc1
active: growth inhibition [1] 76% | growth inhibition [4] 94%
inactive: inhibition [2] 4% | inhibition [3] -5% | outcome [5] | outcome [6] | outcome [7] | outcome [8]

Nc1nc(N)c2c(ccc3c2ccn3CCCF)n1
inactive: growth inhibition [1] 0% | inhibition [3] 0% | outcome [5] | outcome [6] | outcome [7] | outcome [8]
active: inhibition [2] 61% | growth inhibition [4] 94%

O=c1cc(NCCCN(Cc2cc3c(Cl)cc(Cl)cc3[nH]2)Cc2cc3c(Cl)cc(Cl)cc3[nH]2)[nH]c2ccccc12
inactive: inhibition [2] 23% | inhibition [3] -6% | outcome [5] | outcome [6] | outcome [7] | outcome [8]
active: growth inhibition [1] 80% | growth inhibition [4] 87%

Cc1cccc2[nH]c(-c3ccc(-c4ccc(CNCCN5CCNCC5)cc4)s3)nc12
active: growth inhibition [4] 88%
inactive: growth inhibition [1] -2% | inhibition [2] 30% | inhibition [3] 3% | outcome [5] | outcome [6] | outcome [7] | outcome [8]

CCN1CCC(N(Cc2ccc(-c3ccc(C(F)(F)F)cc3)cc2)C(=O)Cn2nc(C)c(=O)cc2SCc2ccc(F)cc2)CC1
inactive: inhibition [3] -1% | outcome [5] | outcome [6] | outcome [7] | outcome [8]
active: growth inhibition [1] 94% | inhibition [2] 77% | growth inhibition [4] 94%

NOCCCCOc1ccc(Cl)cc1
inactive: growth inhibition [1] -1% | inhibition [2] 2% | inhibition [3] -4% | outcome [5] | outcome [6] | outcome [7] | outcome [8]
active: growth inhibition [4] 98%

CC(C)CN1CCCN(Cc2cccc(NC(=O)c3ccc(Cl)c(Cl)c3)c2)CC1
inactive: growth inhibition [1] 9% | inhibition [2] 10% | inhibition [3] 0% | outcome [5] | outcome [6] | outcome [7] | outcome [8]
active: growth inhibition [4] 91%

Clc1ccc(-c2nc3ccc(-c4ccc5nc(-c6ccc(Cl)cc6)[nH]c5c4)cc3[nH]2)cc1
inactive: inhibition [3] -5% | outcome [5] | outcome [6] | outcome [7] | outcome [8]
active: growth inhibition [1] 99% | inhibition [2] 59% | growth inhibition [4] 101%

COc1ccc2nc(C)cc(NN=Cc3cc(OC)c(OC)cc3OC)c2c1
active: growth inhibition [1] 56% | growth inhibition [4] 100%
inactive: inhibition [2] 1% | inhibition [3] 5% | outcome [5] | outcome [6] | outcome [7] | outcome [8]

Cc1cccc2[nH]c(-c3ccc(-c4cccc(CN5CCC(C(N)=O)CC5)c4)s3)nc12
active: growth inhibition [4] 86%
inactive: growth inhibition [1] 16% | inhibition [2] 1% | inhibition [3] 4% | outcome [5] | outcome [6] | outcome [7] | outcome [8]

CCN(CCCN1CCCCC1)c1cc(C)nc(Nc2cccc3c2CCCC3)n1
inactive: growth inhibition [1] 46% | inhibition [3] -3% | outcome [5] | outcome [6] | outcome [7] | outcome [8]
active: inhibition [2] 60% | growth inhibition [4] 92%

O=C(N[C@H]1CCN(Cc2ccc(OCCCN3CCCCC3)cc2)C1)c1ccc(Cl)c(Cl)c1
active: growth inhibition [4] 102%
inactive: growth inhibition [1] 36% | inhibition [2] 27% | inhibition [3] 0% | outcome [5] | outcome [6] | outcome [7] | outcome [8]

Cc1cc(C2CCN(CCCCNC(=O)c3ccc(NC(=O)c4ccc(Cl)cc4)cc3)CC2)c(C)cc1OC(C)C
active: growth inhibition [1] 92% | growth inhibition [4] 100%
inactive: inhibition [2] 22% | inhibition [3] 7% | outcome [5] | outcome [6] | outcome [7] | outcome [8]
